Data as given in PubChem BioAssay (NCI).
Compounds without any hit were thinned out: in the full panel of roughly 79,000, 15% have a hit. A number with no mark means an inactive call. Active and inactive are the calls of the source. Cut-off read from the data, not from the text of the source: active = growth inhibition above about 70%; inactive = the rest.

Tests used:
[1] = NCI Yeast Anticancer Drug Screen. Data for the rad50 strain (AID 155);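 note: 0% = growth of vehicle-only cultures of the same strain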; conditions: S. cerevisiae rad50 strain growth inhibition, hits give high values
Summary of the method: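 Yeast carrying a defined DNA repair defect were exposed to test compounds, and growth was compared with vehicle-treated controls to give percent inhibition.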

[2] = NCI Yeast Anticancer Drug Screen. Data for the mec2-1 strain (AID 157); conditions: S. cerevisiae mec2-1 strain, hits give high values
Summary of the method: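 Readout is yeast growth inhibition, normalised to vehicle-treated controls, in the mec2-1 strain exposed to compound.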

[3] = NCI Yeast Anticancer Drug Screen. Data for the sgs1 mgt1 strain (AID 161);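 note: 0% = growth of cultures given vehicle only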; conditions: S. cerevisiae sgs1 mgt1 strain, hits give high values
Summary of the method: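 Yeast cells carrying a defined DNA-repair defect were exposed to test compounds. Growth inhibition was measured relative to vehicle-treated controls.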

[4] = NCI Yeast Anticancer Drug Screen. Data for the cln2 rad14 strain (AID 165);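 note: 0% = growth equal to vehicle treated cultures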; conditions: S. cerevisiae cln2 rad14 strain, hits give high values
Summary of the method: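 Relative to vehicle controls, growth inhibition of compound-treated cln2 rad14 yeast was recorded.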

[5] = NCI Yeast Anticancer Drug Screen. Data for the bub3 strain (AID 167); conditions: S. cerevisiae bub3 mutant strain, hits give high values
Summary of the method: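 Compounds were applied to a genetically altered yeast strain carrying a cell-cycle control defect. Growth inhibition was scored against vehicle-treated controls.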

[6] = NCI Yeast Anticancer Drug Screen. Data for the mlh1 rad18 strain (AID 175); conditions: S. cerevisiae mlh1 rad18 strain growth inhibition, hits give high values
Summary of the method: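 Test agents were incubated with a yeast strain of defined genotype (DNA damage repair defect). Inhibition of growth was derived by comparison with vehicle-exposed cultures.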

[7] = at 5.0 µM (retest, dose inferred, filed as 0.5)
[8] = at 50.0 µM (retest, dose inferred, filed as 5.0)

SMILES	growth inhibition [1, 7]	growth inhibition [1, 8]	growth inhibition ([1]; at 50.0 µM)	growth inhibition [2, 7] [%]	growth inhibition [2, 8]	growth inhibition ([2]; at 50.0 µM)	growth inhibition [3, 7]	growth inhibition [3, 8]	growth inhibition ([3]; at 50.0 µM)	growth inhibition [4, 7] [%]	growth inhibition [4, 8]	growth inhibition ([4]; at 50.0 µM)	growth inhibition [5, 7]	growth inhibition [5, 8]	growth inhibition ([5]; at 50.0 µM)	growth inhibition [6, 7]	growth inhibition [6, 8]	growth inhibition ([6]; at 50.0 µM)
CCCc1cc(=O)oc2c3c(c4c(c12)OC(C)(C)CC4)O[C@H](C)[C@H](C)C3=O	-7%	99% (active)	88.5% (active)	-18	99% (active)	91.6% (active)	-12%	99% (active)	88.2% (active)	-6	98% (active)	90.3% (active)	-18%	99% (active)	91.1% (active)	-5%	99% (active)	84.7% (active)
CN(C)C(=O)c1cc(Cl)cc(-c2ccccc2)c1O	1%	67%	40.5%	1	74% (active)	32.1%	-1%	68%	46.1%	-5	38%	-6.75%	1%	86% (active)	60.2%	1%	93% (active)	78.8% (active)
FC(F)(F)c1ccc(NC(=S)SCc2ccc(Cl)cc2)cc1	8%	99% (active)	99.3% (active)	5	99% (active)	99.7% (active)	13%	99% (active)	99.5% (active)	-3	98% (active)	99.4% (active)	26%	99% (active)	99.5% (active)	17%	99% (active)	99.5% (active)
Cn1c(=S)c2[nH]c(SCCN3CCOCC3)nc2n(C)c1=O	18%	81% (active)	98.5% (active)	20	70% (active)	99.5% (active)	31%	72% (active)	99.4% (active)	3	59%	61%	30%	83% (active)	99% (active)	15%	90% (active)	98.7% (active)
CCC(C)OC(=S)S (stereo unspecified)	4%	36%	42.9%	8	44%	33.8%	-7%	26%	74.2% (active)	1	-4%	-20.8%	3%	59%	90.7% (active)	15%	57%	85% (active)
O=C(/C(=C/c1ccc(Cl)cc1)c1ccccc1)c1ccc(O)cc1	94% (active)	94% (active)	95.8% (active)	64	97% (active)	95.5% (active)	94% (active)	94% (active)	96.5% (active)	53	92% (active)	92.5% (active)	89% (active)	95% (active)	97.3% (active)	96% (active)	95% (active)	97% (active)
CCCCCN(CCCCC)C(=O)CCl	-2%	30%	68.6%	-3	15%	53.5%	-3%	10%	69.2%	8	7%	-6.75%	12%	58%	82.5% (active)	-1%	23%	85.3% (active)
CCC(c1ccc(OC)cc1)C(CC)c1ccc(O)c(CN(C)C)c1 (stereo unspecified)	-2%	39%	60.1%	0	38%	27.1%	-4%	86% (active)	72.9% (active)	-1	41%	38.3%	4%	50%	49%	3%	84% (active)	83.5% (active)
Clc1ccc(C2SCc3nc4ccccc4n32)cc1Cl (stereo unspecified)	-8%	95% (active)	97.2% (active)	1	97% (active)	98.1% (active)	15%	96% (active)	98% (active)	-16	95% (active)	95.6% (active)	7%	96% (active)	96.8% (active)	3%	96% (active)	95% (active)
Cc1ccc(C(O)CCN2CCOCC2)c(C)c1 (stereo unspecified)	26%	69%	81.5% (active)	30	61%	45.1%	44%	68%	78% (active)	44	71% (active)	57.2%	43%	82% (active)	70%	23%	65%	69.2%
O=CNc1ccc(Oc2ccc(NC=O)cc2)cc1	-1%	-18%	3.6%	-18	-19%	6.75%	1%	1%	1.45%	-1	7%	61.3%	-2%	-15%	-6.45%	17%	-5%	30.6%
CCCCCCCCCCCCCCCCCC(=O)OC(C)CCC1CCCO1 (stereo unspecified)	4%	-6%	26.4%	1	0%	12.8%	5%	11%	5.9%	5	3%	0.1%	1%	-2%	-5.95%	1%	-58%	13%
